Activation data for 22 compounds are collected here from PubChem BioAssay AID1509 (The Scripps Research Institute Molecular Screening Center, 2009).

In all, about 220,000 compounds went through this assay and about 770 (0.35%) were called active. What follows is part of a selection rich in actives, with near analogues and random picks from the rest. A number with no mark means an inactive call. Rule as the data show it: active = activation above about 11%; inactive = the rest.

This assay deals with Sphingosine 1-phosphate receptor 4 (Homo sapiens) (UniProt O95977). Put plainly: activators of human S1P4 receptor – cell-based, primary screen (AID 1509).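 Also: 0% = DMSO vehicle and 100% = reference agonist.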 The following applies: S1P4-expressing cell line, agonist reporter assay; at 4.98 µM; stronger effect = higher value. (In general: In a reporter assay the amount or activity of a reporter protein is the signal.)
Sphingosine 1-phosphate receptor 4 (Homo sapiens), sequence (O95977 whole entry, looked up): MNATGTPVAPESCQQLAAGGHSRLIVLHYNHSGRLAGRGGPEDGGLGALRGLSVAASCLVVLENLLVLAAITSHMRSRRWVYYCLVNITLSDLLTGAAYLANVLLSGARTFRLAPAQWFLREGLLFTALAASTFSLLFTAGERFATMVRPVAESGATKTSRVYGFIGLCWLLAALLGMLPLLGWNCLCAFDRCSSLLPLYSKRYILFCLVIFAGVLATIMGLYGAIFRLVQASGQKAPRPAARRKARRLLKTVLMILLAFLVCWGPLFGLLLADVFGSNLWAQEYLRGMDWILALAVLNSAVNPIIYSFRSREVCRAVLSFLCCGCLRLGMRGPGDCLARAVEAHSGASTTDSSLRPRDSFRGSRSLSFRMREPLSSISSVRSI
Consider `CC(C)c1ccc(NC(=S)NC2CC3C=CC2C3)cc1` (configuration not stated), for which the activation is -1.16%.

As to `O=C(CSc1ccccc1)Nc1cc(Cl)ccc1Oc1ccccc1`, the activation is 0.59%.

Regarding `CC(=O)N1CCC(N(C(=O)Nc2ccc(Cl)cc2)C(C)C)CC1`, the activation is -0.35%.

`O=C(Nc1ccc(N2CCOCC2)cc1)c1ccc2c(c1)OCO2`: the activation was 1.77%.

Consider `Cc1nn(-c2ccccc2)c(Cl)c1/C=C/C(=O)c1ccc(O)cc1`, for which the activation was 4.66%.

`C/C(CCC(=O)OC[C@H]1O[C@H](C#Cc2ccccc2)C=C[C@@H]1Oc1ccc(C)cc1)=N\OC[C@@H](O)[C@H]1O[C@@H]2OC(C)(C)O[C@@H]2[C@H]1O`: the activation is 0.09%.

As to `O=[N+]([O-])c1ccc2[nH]c3c(c2c1)CCCC3O` (configuration not stated), the activation is 0.79%.

Consider `CC(Oc1ccc(-c2ccccc2)c(F)c1)c1ccn(S(=O)(=O)c2cccc3ccccc23)n1` (configuration not stated), for which the activation is -2.56%.

Take `O=C1CCCc2nn(-c3ccccc3)nc21`: the activation is -2.78%.

Take `Cc1ccc2c(c1)c1ncn(Cc3ccc(F)cc3)c(=O)c1n2C`: the activation is 0.67%.

Consider `Cc1ccc(C(=O)NC(=S)Nc2ccccc2C)cc1`, for which the activation is 1.14%.

Take `O=C(CSc1nnc(Nc2ccccc2)s1)Nc1cccnc1Cl`: the activation is 62.7% (active).

As to `Cn1nnnc1NCc1ccc(Cl)c(Cl)c1`, the activation is 0.14%.

With `O=C(COc1cccc2ccccc12)Nc1cc(S(=O)(=O)N2CCOCC2)ccc1N1CCOCC1`, the activation was -0.32%.

For `O=C(O)/C=C/c1ccc(S(=O)(=O)N2CCCCCC2)cc1`, the activation is 1.37%.

`CCOC(=O)N1CCN(c2c(NCCN3CCN(c4ccccc4F)CC3)c(=O)c2=O)CC1`: the activation is 1.24%.

As for `O=C(c1cc(-c2cccs2)on1)N1CCCCC1`, the activation was 0.14%.

For the compound `O=C(CSc1nncn1-c1cccnc1)N1CCOCC1`, the activation was 44.7% (active).

With `COc1cc(/C=C/C(=O)OCC(=O)Nc2cccc(Oc3ccccc3)c2)ccc1O`, the activation is 0.15%.

Turning to `CC1CCCC(NC(=O)c2cccc(N3CCCC3=O)c2)C1C` (configuration not stated), the activation is -1.52%.

Turning to `COc1ccc(-c2ccc(CCC(=O)O)n2NC(=O)c2ccc(C(C)(C)C)cc2)cc1`, the activation was -0.13%.

For the compound `Cc1cc(C)cc(NC(=O)Cn2cnc3c(nnn3Cc3ccc(F)cc3)c2=O)c1`, the activation was -0.07%.
